Reference: PubChem BioAssay (NCATS)
Results filed as inconclusive are left out. The source made the active and inactive calls. The call rests on the fitted dose curve; in most records, active means well fitted curve in the direction sought with a large enough effect; inconclusive means small, poorly fitted or top-dose-only effect, or another doubt; inactive means no such curve, though single readings can be large; an effect the other way counts as inactive or inconclusive.

Columns and labels:
[1] = qHTS for Inhibitors of Plasmodium falciparum (DD2) proliferation (AID 504314);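 further: parasite DNA measured by SYBR Green fluorescence after red cell lysis; plate controls were DMSO vehicle for no effect and artemisinin wells for full effect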
Summary of the method: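 SYBR Green DNA-fluorescence growth assay: infected RBCs at 0.3% parasitemia, 2.5% hematocrit, 72 h compound exposure, 37C, 5% CO2; overnight lysis with dye at RT; normalized to 0.29 uM artemisinin and vehicle.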

[2] = qHTS for Inhibitors of Plasmodium falciparum (7G8) proliferation (AID 504316); further: nearly all actives have a fitted effect of over 65% in size; further: potency means the concentration at half of the fitted maximal effect
Summary of the method: (§1)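 Parasite growth measured as SYBR Green DNA fluorescence (ex 485, em 535 nm) after overnight lysis following 72 h culture at 37 °C, 0.3% parasitemia, 2.5% hematocrit. Values normalized against DMSO and 0.29 uM artemisinin controls, with plate-stack correction.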

[3] = qHTS for Inhibitors of Plasmodium falciparum (HB3) proliferation (AID 504318);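 further: 0% = DMSO vehicle and -100% = artemisinin control; nearly all actives have a fitted effect of over 60% in size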
Summary of the method: as §1

[4] = qHTS for Inhibitors of Plasmodium falciparum (CP250) proliferation (AID 504320);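 further: plate controls were DMSO vehicle for no effect and 0.29 µM artemisinin control for full effect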
Summary of the method: as §1

[5] = molecular target: Luciferin 4-monooxygenase (Photinus pyralis) (UniProt P08659); assay: Biochemical firefly luciferase enzyme assay for NPC (AID 624030);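 further: purified P. pyralis luciferase at 10 nM with luciferin and ATP substrate; 0% = DMSO and -100% = full luciferase inhibition by PTC124 control; nearly all actives have a fitted effect of over 70% in size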
Summary of the method: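 Purified P. pyralis luciferase at 10 nM in 50 mM Tris Acetate (final), luminescence read within 5 minutes of enzyme addition to compounds. Activity normalised to PTC124 versus DMSO; concentration-response curves classed by r2, magnitude and activity.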

[6] = qHTS profiling for inhibitors of Plasmodium falciparum proliferation (AID 504749); further: potency means the concentration at half of the fitted maximal effect;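 on activity, negative = inhibition: 0% = DMSO vehicle and full inhibition = artemisinin control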; on all read-outs here: nearly all actives have a fitted effect of over 60% in size; conditions: P. falciparum in erythrocytes, SYBR Green DNA, 72 h; for activity, negative = inhibition: at 28.7 µM (top of the series)
Summary of the method: (§2)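 Each compound contacts P. falciparum-infected red blood cells for 72 h at 37 C; lysis buffer (Tris, EDTA, saponin, Triton X, SYBR Green I) is added and fluorescence measured next morning; values normalized to controls.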

ATS189 = assay: as above; conditions: P. falciparum in erythrocytes, SYBR Green DNA, 72 h; series mostly up to 28.7 µM
Summary of the method: as §2

CP185 = assay: as above; conditions: P. falciparum in erythrocytes, SYBR Green DNA, 72 h; series mostly up to 28.7 µM
Summary of the method: as §2

CP191 = assay: as above; conditions: P. falciparum in erythrocytes, SYBR Green DNA, 72 h; series mostly up to 28.7 µM
Summary of the method: as §2

CP192 = assay: as above; conditions: P. falciparum in erythrocytes, SYBR Green DNA, 72 h; series mostly up to 28.7 µM
Summary of the method: as §2

CP238 = assay: as above; conditions: P. falciparum in erythrocytes, SYBR Green DNA, 72 h; series mostly up to 28.7 µM
Summary of the method: as §2

CP250 = assay: as above; conditions: P. falciparum in erythrocytes, SYBR Green DNA, 72 h; series mostly up to 28.7 µM
Summary of the method: as §2

CP252 = assay: as above; conditions: P. falciparum in erythrocytes, SYBR Green DNA, 72 h; series mostly up to 28.7 µM
Summary of the method: as §2

CP256 = assay: as above; conditions: P. falciparum in erythrocytes, SYBR Green DNA, 72 h; series mostly up to 28.7 µM
Summary of the method: as §2

CP262 = assay: as above; conditions: P. falciparum in erythrocytes, SYBR Green DNA, 72 h; series mostly up to 28.7 µM
Summary of the method: as §2

CP329 = assay: as above; conditions: P. falciparum in erythrocytes, SYBR Green DNA, 72 h; series mostly up to 28.7 µM
Summary of the method: as §2

Dd2 = assay: as above; conditions: P. falciparum in erythrocytes, SYBR Green DNA, 72 h; series mostly up to 28.7 µM
Summary of the method: as §2

FAB9 = assay: as above; conditions: P. falciparum in erythrocytes, SYBR Green DNA, 72 h; series mostly up to 28.7 µM
Summary of the method: as §2

PC49 = assay: as above; conditions: P. falciparum in erythrocytes, SYBR Green DNA, 72 h; series mostly up to 28.7 µM
Summary of the method: as §2

TAB109 = assay: as above; conditions: P. falciparum in erythrocytes, SYBR Green DNA, 72 h; series mostly up to 28.7 µM
Summary of the method: as §2

Sequence of Luciferin 4-monooxygenase (Photinus pyralis) (P08659 whole entry, looked up): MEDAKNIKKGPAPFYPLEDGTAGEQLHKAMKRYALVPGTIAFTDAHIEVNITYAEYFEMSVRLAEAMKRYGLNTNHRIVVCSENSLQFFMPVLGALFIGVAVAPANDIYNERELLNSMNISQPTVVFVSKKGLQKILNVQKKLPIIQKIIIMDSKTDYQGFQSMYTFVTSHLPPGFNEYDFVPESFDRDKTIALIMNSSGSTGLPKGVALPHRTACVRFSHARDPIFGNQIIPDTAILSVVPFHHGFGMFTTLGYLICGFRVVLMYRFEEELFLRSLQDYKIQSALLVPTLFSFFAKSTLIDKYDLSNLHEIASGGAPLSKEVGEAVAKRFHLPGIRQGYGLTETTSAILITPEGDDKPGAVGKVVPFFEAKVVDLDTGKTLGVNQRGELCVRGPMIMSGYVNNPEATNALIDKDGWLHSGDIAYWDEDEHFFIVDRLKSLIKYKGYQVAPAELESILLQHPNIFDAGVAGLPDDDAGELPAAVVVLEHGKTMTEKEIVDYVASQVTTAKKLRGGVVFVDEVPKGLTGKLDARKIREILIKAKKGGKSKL

COCCN1C(=O)N[C@@H](c2cccs2)C(C(C)=O)=C1C
inactive: Potency [1] | Potency [2] | Potency [3] | Potency [4]

CCN1C(=O)N[C@@H](c2cccc(C(F)(F)F)c2)C(C(C)=O)=C1C
inactive: Potency [1] | Potency [2] | Potency [4]

COC(=O)CCC(=O)OC1(C)C(=O)C=C2C=C(C3CC3)N(CC(C)C)C=C2C1=O (stereo not given)
inactive: Potency [1] | Potency [4]
active: Potency [2] 1510 nM

CC1(OC(=O)CCc2ccccc2)C(=O)C=C2C=C(c3ccc(C#N)cc3)N(Cc3ccccc3)C=C2C1=O (stereo not given)
inactive: Potency [1] | Potency [4]

COC(=O)CCCC1=CC2=CC(=O)C(C)(OC(=O)c3cccs3)C(=O)C2=CN1CCCCO (stereo not given)
inactive: Potency [1] | Potency [2] | Potency [3] | Potency [4]

COC(=O)C1=C(C(=O)OC)[C@@H]2N(C)c3ccccc3[C@@]23C[C@@H](C(=O)OC)N(S(=O)(=O)c2ccc(C)cc2)C3=N1
inactive: Potency [1] | Potency [2] | Potency [4]

COC(=O)N[C@H](CC(C)=O)c1ccc(Cl)cc1
inactive: Potency [1] | Potency [2] | Potency [3] | Potency [4]

COCCN1C(=O)N[C@@H](c2cccc(C(F)(F)F)c2)C(C(=O)OC)=C1C
inactive: Potency [1] | Potency [2] | Potency [3] | Potency [4]

COC/C=C/C1=CC2=CC(=O)C(C)(OC(=O)c3cnc4ccccc4n3)C(=O)C2=CN1C(CO)CO (stereo not given)
inactive: Potency [1] | Potency [2] | Potency [3] | Potency [4]

CC1(OC(=O)CCc2ccccc2)C(=O)C=C2C=C(c3ccc(C#N)cc3)N(CCN3CCOCC3)C=C2C1=O (stereo not given)
inactive: Potency [1] | Potency [2] | Potency [3] | Potency [4]

CCOC(=O)CN1C(=O)N[C@@H](c2ccc(Br)cc2)C(C(=O)OC)=C1C
inactive: Potency [1] | Potency [2] | Potency [3] | Potency [4]

CCN(CC)CCCN1C=C2C(=O)C(C)(OC(=O)CCC(=O)OC)C(=O)C=C2C=C1C1CC1 (stereo not given)
inactive: Potency [1] | Potency [2] | Potency [3] | Potency [4]

COC(=O)CCC(=O)OC1(C)C(=O)C2=CN(Cc3ccc4c(c3)OCO4)C(c3ccc(OC)cc3)=CC2=C(Br)C1=O (stereo not given)
inactive: Potency [1] | Potency [2] | Potency [3] | Potency [4]

COC(=O)CCCC1=CC2=CC(=O)C(C)(OC(=O)c3cccs3)C(=O)C2=CN1c1ccc(CO)cc1 (stereo not given)
inactive: Potency [1] | Potency [2] | Potency [3] | Potency [4]

COC(=O)C1=C(C(=O)OC)[C@@H]2N(C)c3ccccc3[C@@]23C[C@@H](C(=O)OC)N(C(=O)COCc2ccccc2)C3=N1
inactive: Potency [1] | Potency [2] | Potency [4]

COC/C=C/C1=CC2=CC(=O)C(C)(OC(=O)c3cnc4ccccc4n3)C(=O)C2=CN1CCN1CCOCC1 (stereo not given)
inactive: Potency [1] | Potency [2] | Potency [3] | Potency [4]

COC(=O)[C@@H]1[C@H](CCc2ccccc2)NC(=O)N(Cc2ccccc2)[C@@H]1C
inactive: Potency [1] | Potency [2] | Potency [4]

CC#CCN1C(=O)N[C@@H](c2ccccc2)C(C(=O)OC)=C1C
inactive: Potency [1] | Potency [2] | Potency [3] | Potency [4]

COC/C=C/C1=CC2=CC(=O)C(C)(OC(=O)c3cnc4ccccc4n3)C(=O)C2=CN1c1ccc(CO)cc1 (stereo not given)
inactive: Potency [1] | Potency [2] | Potency [4]

CCCCc1nc2c(c3c1C[C@H](C)OC3)CN(C(=O)C1CC1)CC2
inactive: Potency [1] | Potency [2] | Potency [3] | Potency [4]

COC(=O)CCCC1=CC2=CC(=O)C(C)(OC(=O)c3cccs3)C(=O)C2=CN1C(CO)CO (stereo not given)
inactive: Potency [1] | Potency [2] | Potency [3] | Potency [4]

COC(=O)CCCC1=CC2=C(c3ccccc3)C(=O)C(C)(OC(=O)C3CCCC3)C(=O)C2=CN1CC1CC1 (stereo not given)
inactive: Potency [1] | Potency [2] | Potency [4]

OCCOC[C@H]1O[C@H](OCCO)[C@H](OCCO)[C@@H](OCCO)[C@@H]1OCCO (tested in a mixture with another compound)
inactive: Potency [5] | activity, negative = inhibition ([6]; parasite line A) 3.32% | activity, negative = inhibition ([6]; parasite line B) 1.14% | Potency (ATS189) | Potency (CP185) | Potency (CP191) | Potency (CP192) | Potency (CP238) | Potency (CP250) | Potency (CP252) | Potency (CP256) | Potency (CP262) | Potency (CP329) | Potency (Dd2) | Potency (FAB9) | Potency (PC49) | Potency (TAB109)

C#C[C@@]1(O)CC[C@@H]2[C@H]3CCC4=C/C(=N\O)CC[C@H]4[C@@H]3CC[C@]21CC
inactive: Potency [5] | activity, negative = inhibition ([6]; parasite line A) -13.3% | activity, negative = inhibition ([6]; parasite line B) -2.2% | Potency (ATS189) | Potency (CP185) | Potency (CP191) | Potency (CP192) | Potency (CP238) | Potency (CP250) | Potency (CP252) | Potency (CP256) | Potency (CP262) | Potency (CP329) | Potency (Dd2) | Potency (FAB9) | Potency (PC49) | Potency (TAB109)

COc1cc2c(cc1O)CCN[C@@]21CS[C@H]2c3c(OC(C)=O)c(C)c4c(c3C(COC1=O)N1C2C2c3c(cc(C)c(OC)c3O)CC([C@@H]1O)N2C)OCO4 (stereo not given in full)
active: Potency ([6]; parasite line A) 0.9 nM | Potency ([6]; parasite line B) 0.9 nM | Potency (ATS189) 1 nM | Potency (CP185) 1.1 nM | Potency (CP191) 1 nM | Potency (CP192) 1.5 nM | Potency (CP238) 0.9 nM | Potency (CP250) 4 nM | Potency (CP252) 2.5 nM | Potency (CP256) 5.6 nM | Potency (CP262) 0.5 nM | Potency (CP329) 0.5 nM | Potency (Dd2) 1 nM | Potency (FAB9) 1 nM | Potency (PC49) 1.3 nM | Potency (TAB109) 0.9 nM
inactive: Potency [5]

C=CC1=C2C=C(C3CC3)N(CCCCO)C=C2C(=O)C(C)(OC(=O)c2ccco2)C1=O (stereo not given)
inactive: Potency [1] | Potency [3] | Potency [4]

Nc1ncn(C2C[C@H](O)[C@@H](CO)O2)c(=O)n1 (stereo not given in full)
inactive: Potency [5] | activity, negative = inhibition ([6]; parasite line A) 2.14% | activity, negative = inhibition ([6]; parasite line B) -13.9% | Potency (ATS189) | Potency (CP185) | Potency (CP191) | Potency (CP192) | Potency (CP238) | Potency (CP250) | Potency (CP252) | Potency (CP256) | Potency (CP262) | Potency (CP329) | Potency (Dd2) | Potency (FAB9) | Potency (PC49) | Potency (TAB109)
